Laboratory results from the supplement of paper PMC3334620.
The full ranking holds about 33,000 sequences; the median of “E-score (-0.5 to 0.5)” is about -0.017, and the highest 2% start at about 0.3. Only a selection was taken, and the highest values are over-represented in it overall.

Molecular target: T1, Sut1 (UniProt P53032)
T1 sequence: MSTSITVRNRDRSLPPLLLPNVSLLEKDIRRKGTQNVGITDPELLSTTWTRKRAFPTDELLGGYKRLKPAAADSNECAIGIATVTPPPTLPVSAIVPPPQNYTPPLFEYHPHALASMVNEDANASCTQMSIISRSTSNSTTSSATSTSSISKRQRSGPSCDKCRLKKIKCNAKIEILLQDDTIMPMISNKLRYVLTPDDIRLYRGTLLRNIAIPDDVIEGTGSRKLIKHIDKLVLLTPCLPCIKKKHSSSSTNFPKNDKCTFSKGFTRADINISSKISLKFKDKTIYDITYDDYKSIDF
Assay: PBM E-score (8-mer binding enrichment) (E-score (-0.5 to 0.5)); higher = stronger / more preferred TF binding
Conditions: protein concentration: 200 nM; construct: GST-full length
Description: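 Universal 'all 10-mer' protein binding microarrays (Agilent AMADID 015681) probed with GST-tagged S. cerevisiae TFs (full-length or DBD) made by in vitro transcription/translation (PURExpress), about 100-200 nM. Bound TF was detected with fluorescent anti-GST. Each ungapped 8-mer (which stands for itself and its reverse complement) is scored by the PBM enrichment score (E-score), a modified Wilcoxon-Mann-Whitney statistic from -0.5 to +0.5, computed with the Universal PBM Analysis Suite. Scale: above 0.35 generally sequence-specific binding.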

| Sequence | PBM E-score |
| --- | --- |
| TAATTATA | 0.349 |
| AAGAGATC | -0.168 |
| ACCCGGAA | 0.197 |
| ATATTATA | 0.249 |
| CGCTCGGA | 0.29 |
| CCTGCTAC | -0.0632 |
| CATCTCCC | -0.138 |
| CTGGAGTA | 0.0562 |
| ACGTCGAT | 0.0428 |
| CGGCCTGC | -0.186 |
| CTTACTAC | 0.0954 |
| TGGAGCAA | -0.0175 |
| GGCAGCAA | -0.129 |
| ACGAGGTG | -0.21 |
| AAGCTTAT | 0.0714 |
| TAAAGAAA | 0.301 |
| AGTTCGGA | 0.352 |
| ACCTTGCC | -0.0123 |
| AAGCATAC | 0.164 |
| GGCCGGCA | 0.00533 |
| CCTTCGGA | 0.32 |
| ACGGAATC | 0.252 |
| CGGAAAGC | 0.275 |
| ACCCAGGA | -0.13 |
| CGAAGTCC | 0.378 |

| Sequence | PBM E-score |
| --- | --- |
| TCATATAA | 0.121 |
| AATTATAT | 0.212 |
| GATCGGAA | 0.159 |
| GGCTCCCA | -0.12 |
| TTATACAA | 0.326 |
| AAATTATA | 0.351 |
| AAACGGAG | 0.37 |
| CATTATAA | 0.126 |
| CCAGGGTC | -0.265 |
| AGGAGTCC | 0.202 |
| CAGTCCCG | -0.0578 |
| GAAACGGA | 0.284 |
| AATCACAT | 0.139 |
| CGATCTCA | -0.0333 |
| CATAATTA | 0.317 |
| AGCCCATC | -0.23 |
| CCTATCGC | -0.115 |
| ACTCGGAA | 0.323 |
| TTATATAA | 0.358 |
| AACAAATA | 0.201 |
| AATTAATT | 0.206 |
| AACCGGAA | 0.229 |
| ATTCCAAT | 0.161 |
| CCCAAAGC | -0.0681 |
| GCGGACCA | 0.175 |

| Sequence | PBM E-score |
| --- | --- |
| ACACTAAG | -0.0951 |
| AAAATGAC | 0.157 |
| ACCTCTCG | -0.047 |
| AGGGCAGA | -0.348 |
| AAAACAAG | 0.0776 |
| CTTCCGTA | 0.181 |
| GCTCAAGA | -0.148 |
| TTGATAAA | 0.328 |
| ATTGTCCA | -0.0211 |
| ACCATAAC | 0.0292 |
| CGGTCCGA | 0.264 |
| GCAGTAAC | -0.144 |
| TAAAACAA | 0.207 |
| AGACTCCG | 0.47 |
| CAGTCGAC | -0.0872 |
| GTAATAAA | 0.284 |
| ATCCGTTA | 0.275 |
| AGCTCCGC | 0.331 |
| CCCAGCCG | -0.222 |
| CAAGGCCC | -0.132 |
| ACGGTATA | -0.115 |
| TATAATCA | 0.203 |
| ACCGGACT | 0.485 |
| TCCGAACA | 0.399 |
| GTCCGTAA | 0.342 |

| Sequence | PBM E-score |
| --- | --- |
| CTCGGATA | 0.126 |
| CAGCTCCA | -0.0491 |
| CGCCGATA | -0.197 |
| AAGGCCAG | -0.00339 |
| ATATACTA | 0.305 |
| AGCGGACC | 0.00064 |
| GAAACTTA | 0.307 |
| ATATCGGC | -0.0245 |
| GCTCCGAC | 0.267 |
| GAGTTGTA | 0.317 |
| CGTGAAGA | -0.026 |
| GGAGTAGA | 0.318 |
| CCGGAATC | 0.326 |
| ATAAAATC | 0.162 |
| AAAACTAA | 0.353 |
| GCGACTTA | -0.106 |
| ACTCGTCG | -0.174 |
| CTTATGTA | 0.16 |
| AGGTCCAG | -0.0827 |
| TTAAATAA | 0.259 |
| TATTAATA | 0.167 |
| ACACCGGC | 0.0168 |
| AGTCTCCC | -0.0841 |
| AGGTCCGC | 0.286 |
| AATCCGAG | 0.0276 |

| Sequence | PBM E-score |
| --- | --- |
| CTAACTAA | 0.142 |
| TGTAATAA | 0.315 |
| ATGTTATG | 0.211 |
| CATGAGCC | -0.195 |
| AATTTTAA | 0.295 |
| CGGACTAG | 0.452 |
| ACTCATAC | 0.0873 |
| AAATATCA | 0.161 |
| AGATGAGC | -0.0376 |
| CTAATAAC | 0.14 |
| GGATCAGA | -0.0639 |
| ATAAACTC | 0.315 |
| AACCTTGA | 0.116 |
| CAGTTGCA | -0.0927 |
| CTCGTTCA | -0.205 |
| CATCTGAG | -0.143 |
| CATTCTCC | 0.118 |
| AACCCCCG | -0.193 |
| AGCTTAAC | 0.0213 |
| GTCCCCGA | 0.066 |
| ACGTAGGC | -0.171 |
| ATGCGGAG | 0.259 |
| ACGGAGCC | 0.219 |
| GTTTAGTA | 0.208 |
| TACGCGTA | -0.0808 |

| Sequence | PBM E-score |
| --- | --- |
| AGTAGTGC | -0.185 |
| AGATGATA | 0.175 |
| CTCCGTGC | 0.321 |
| ACTACAAA | 0.302 |
| AATTAAAC | 0.329 |
| AGTCTATG | -0.11 |
| GGTGAGAA | 0.137 |
| CTTGAAAA | 0.0874 |
| ATGGACTA | -0.0502 |
| AAATATTT | 0.31 |
| CTCCGAAA | 0.46 |
| CAGTCGGA | 0.204 |
| TACTTATA | 0.151 |
| ATTAATTC | 0.298 |
| ACCGTAGA | 0.0336 |
| AGAGTGGA | -0.0219 |
| CGGAGTCC | 0.486 |
| CCTTGAAG | -0.0873 |
| CGCTCCCA | -0.0881 |
| CCAGAAAC | -0.0561 |
| CTCGTTAA | 0.1 |
| ATAATTAC | 0.283 |
| GTAGCAGA | 0.0197 |
| CCCCGGAC | 0.357 |
| AAGCTCCG | 0.455 |

| Sequence | PBM E-score |
| --- | --- |
| TACACTCA | 0.0601 |
| GACTGGGC | -0.0754 |
| GAACAGTC | 0.0217 |
| ATGGAGTG | -0.0878 |
| ATGTCCCG | 0.0332 |
| ACCAACCG | 0.0755 |
| CCCGAGAA | 0.157 |
| ACAGCGTG | -0.171 |
| CCTACTCA | 0.021 |
| CGGTCAAG | -0.09 |
| ATGGAGTC | 0.0281 |
| GCTATCAA | 0.119 |
| GCGACTAA | -0.0293 |
| ACGCGGAA | 0.112 |
| ATTCGGAC | 0.455 |
| ATGGGAAA | 0.0371 |
| AGCCTTCG | -0.203 |
| GACCGTAA | -0.0628 |
| GAAACTCA | 0.0707 |
| GTCCCGCA | -0.159 |
| TCGGATAA | 0.318 |
| GCAGGGAA | 0.0261 |
| ACCATCGA | -0.151 |
| CACCCTAC | -0.161 |
| ATGCTAGA | 0.0093 |
